CHX counter: Cycloheximide Counterscreen for Small Molecule Inhibitors of Shiga Toxin | cell reporter, cycloheximide protein synthesis inhibition counterscreen | AID 2314, 2010 | hit rate 12% among 300,000 | max response, %; in the data active = max response mostly above about 13%, no sharp cut-off; inactive = mostly below about 14%; also: read at 38.3 µM for the half of the compounds with a filed dose; 0% is about no effect
HCMV inh: qHTS Assay for inhibitors of the human cytomegalovirus (HCMV). HFF cells, HCMV-luciferase reporter, 72 h; active compounds read low. activity change, negative = inhibition, % at 57.5 µM. hit rate 4.5% among 410,000. AID 1259415, 2018; in the data active = activity change below about -60%; inconclusive = no clear call, values can overlap the other calls; inactive = above about -39%; also: % is scaled to controls: 0 for no effect and ±100 for the full control effect
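Two-dose cell screen: HFF monolayers treated with compounds and infected with luciferase-expressing HCMV at 1 PFU/cell, 72 h at 37C, then lysed for luciferase measurement.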
Pf growth 48h: Primary qHTS for delayed death inhibitors of the malarial parasite plastid, 48 hour incubation. Potency, µM (series often up to 28.7 µM), without a hit: at the highest dose activity change, negative = inhibition, most hits filed as inhibitors. P. falciparum luciferase growth in erythrocytes, 48 h. hit rate 5.9% among 310,000. AID 504832, 2011; also: potency is read from the fitted curve at half-maximal effect; % is scaled to controls: 0 for no effect and ±100 for the full control effect
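Growth was read as firefly luciferase luminescence after a 48 h, 37 C, 5% CO2 exposure of compounds to reporter-bearing P. falciparum cultures (0.1% parasitemia, 2% hematocrit final) in Albumax-supplemented RPMI 1640.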
Shiga inhibitor: A qHTS for Small Molecule Inhibitors of Shiga Toxin. Vero cells, Shiga toxin protein synthesis inhibition reporter. inhibition, % at 38.7 µM. hit rate 9.2% among 290,000. AID 2315, 2010; in the data active = inhibition mostly above about 28%, no sharp cut-off; inactive = mostly below about 43%; also: 0% is about no effect
Pf growth 96h: Primary qHTS for delayed death inhibitors of the malarial parasite plastid, 96 hour incubation; AID 504834, 2011; Potency, µM (series often up to 28.7 µM), for the others: at the top dose activity change, negative = inhibition, most hits filed as inhibitors; hit rate 6.9% among 320,000; P. falciparum luciferase reporter growth, 96 h; also: potency is read from the fitted curve at half-maximal effect; % is scaled to controls: 0 for no effect and ±100 for the full control effect
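Two parasite generations (96 h, 37 C, 5% CO2) of compound exposure in infected erythrocytes (0.05% parasitemia, 2% hematocrit). Luciferase-reporter P. falciparum; decreased luminescence indicates inhibited growth, aimed at apicoplast-acting delayed death.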
Starred values were filed as active, the others as inactive; i = inactive; u = inconclusive; x = not tested or not shown; + = active, no number. Hits are enriched below; roughly 20% of the tested compounds scored in any of these assays. Unless noted, calls follow the shape of the dose curve; as a rule, active = well fitted inhibition curve with a large enough effect; inconclusive = small, poorly fitted or top-dose-only effect, or another doubt; inactive = no such curve, though single readings can be large or run the other way.

SMILES	CHX counter	HCMV inh	Pf growth 48h	Shiga inhibitor	Pf growth 96h
CCOc1ccccc1NC(=O)c1ccccc1-c1nc(-c2ccccc2OC)no1	2	30	u	11	u
O=C(CSc1nc2nn(-c3ccccc3)c(=O)c-2c2n1CCCCC2)c1ccc(OC(F)F)cc1	x	0	x	x	x
CCOC(=O)c1c(NC(C)=O)sc2c1C1CCN2CC1	x	26	x	x	x
O=C(C[n+]1ccccc1)c1ccc(-c2ccccc2)cc1	-11	2	30%	-8	10%
CCCCCCCN(C(=O)CCl)c1cccc(C)c1	-3	-86*	-14%	24	u
CCC(=O)N=c1sc2cc(F)cc(F)c2n1C	x	-62*	x	x	x
O=C(Nc1ccncc1)C1CCCN(S(=O)(=O)c2cccc3cccnc23)C1 (centres undefined)	-3	-22	-11%	-10	5.9µM*
Fc1ccc(-c2cn(-c3ccccc3)c3[n+]2CCS3)cc1	-2	-25	0.93µM*	-11	0.41µM*
CC(O)CNCCCOc1ccccc1OCc1ccccc1 (centres undefined)	0	u	u	-17	28%
CCc1ccc(NC(=O)c2ccccc2Br)cc1	35*	23	i	61*	i
CCc1nnc(NC(=O)CN2CCN(Cc3ccc(C)cc3)CC2)s1	-3	6	-12%	-4	9.3µM*
O=C(CSc1oc(-c2cccs2)nc1S(=O)(=O)c1ccccc1)Nc1ccc(F)cc1	x	-12	x	x	x
CCOc1cc(CNC(=O)C2CCN(c3nc4ccccc4[nH]3)CC2)cc(OCC)c1OCC	x	0	x	x	x
O=C(c1ccc(Cl)cc1)c1cn(Cc2ccccc2)c2cc3c(cc2c1=O)OCCO3	x	-63*	x	x	x
Cc1cc(C(=O)Nc2ccc(N3CCOCC3)cc2)c2ccccc2n1	-1	36	9.3µM*	-6	13µM*
C[C@H](N)C(=O)NC[C@H]1O[C@@H](n2cnc3c(N)ncnc32)[C@H](O)[C@@H]1O	x	-75*	x	x	x
O=C1CCC(=O)N1CCSC(=S)N1CCSCC1	14*	34	37%	60*	65%
Cc1nn(-c2ccccc2)c(Cl)c1C1C(C#N)=C(N)Oc2c1c(C)nn2-c1ccccc1 (centres undefined)	-1	x	10µM*	-10	10µM*
O=C(NCC(c1ccc(F)cc1)N1CCOCC1)c1nn(-c2ccccc2)c(=O)c2ccccc12 (centres undefined)	x	39	9.3µM*	x	u
COc1ccc(Nc2cc3[nH]c(-c4ccc(C(=O)N(C)C)cc4)cc3cn2)c(OC)c1	x	38	x	x	x
CSc1ncc(Cl)c(C(=O)N(C)c2ccccc2)n1	x	-5	x	x	x
CCC(=O)N1CCCC(C)(C(=O)NS(=O)(=O)c2ccccc2Cl)C1 (centres undefined)	x	3	x	x	x
COc1cccc(NC(=O)Cn2c(-c3nonc3N)nc3ccccc32)c1	x	-2	x	x	x
COC(=O)C1=C(c2ccc(F)cc2F)C[C@@H]2CC[C@H]1N2C(=O)NCCOc1ccccc1	x	-11	u	x	4.1µM*
COc1cccc(NC(=O)CN(C)C(=O)c2ccc(-n3cncn3)c([N+](=O)[O-])c2)c1	x	15	u	x	-23%
SMILES	CHX counter	HCMV inh	Pf growth 48h	Shiga inhibitor	Pf growth 96h
Cc1cc(NC(=O)c2cccnc2)ccc1Br	31*	171	74%	44*	-28%
CCOC(=O)C1=CN(c2cccc(F)c2)C=C(C(=O)OCC)C1c1cc(OC)c(O)c([N+](=O)[O-])c1	1	5	10µM*	-10	u
Cc1ccc(S(=O)(=O)N2CCC(C(=O)Nc3ccccc3N3CCCCC3)CC2)cc1	5	-18	7.4µM*	-27	13%
O=C(O)Cc1nn(Cc2ccc(Cl)cc2)c(=O)c2ccccc12	1	-69*	17%	10	u
CCOC(=O)c1ccc(COC(=O)c2cc3ccccc3oc2=O)o1	28*	3	18%	40	-2%
OC12CCCCC1C(c1ccccc1)NCC2 (centres undefined)	13	-33	1%	18	-16%
O=c1[nH]c(NC2CCCCC2)c([N+](=O)[O-])c(=O)[nH]1	-1	0	1%	-4	2%
COc1ccccc1OCCNC(=O)c1cccc(S(=O)(=O)N2CC(C)OC(C)C2)c1 (centres undefined)	-3	-32	u	-5	u
Cn1c(SCC(=O)c2ccc(F)cc2)nnc1-c1ccccc1Br	x	-16	x	x	x
O=C(Nc1cc(-c2ccccc2)[nH]n1)c1ccc(Cl)cc1	51*	34	-9%	88*	-18%
CCOc1cc(-c2nccc3cc(OC)c(OC)cc23)cc(OCC)c1OCC	-2	-27	10µM*	-2	11µM*
COc1ccccc1N1CCN(C(=O)C2CCN(C(=O)c3ccc(C(C)(C)C)cc3)CC2)CC1	-4	-2	4.7µM*	-5	0%
Cc1cccc(NS(=O)(=O)c2ccc(C)c(C(=O)NCC(c3ccco3)N3CCCCC3)c2)c1 (centres undefined)	x	-29	13µM*	x	u
COc1ccc(-c2nc3c(C)cc(Br)cn3c2CC2CCCCC2)cc1OC	x	0	x	x	x
CSc1ccccc1C(=O)C1CCCN(Cc2cccc(C)n2)C1 (centres undefined)	-2	-25	u	-8	-5%
Cc1ccc(-c2nsc3c(N4CCN(C(=O)c5ccco5)CC4)ncnc23)cc1	30*	x	20%	71*	-6%
Cc1ccc(NC(=O)C2=C(O)c3ccccc3N(C)S2(=O)=O)cc1	34*	81	-10%	44	1%
N=C1C(c2nc3ccccc3s2)=C(O)CN1Cc1ccccc1	30*	46	55%	+	10%
COc1ccccc1NC(=O)C1CCCN(c2ncnc3onc(-c4ccc(F)cc4)c23)C1 (centres undefined)	x	0	x	x	x
Cc1ccc(OCCNC(=O)[C@H]2O[C@@H](n3ccc(N)nc3=O)[C@H](O)[C@@H]2O)cc1C	x	11	x	x	x
Cc1cc2c(C(C)C)c(O)c(O)c(C=O)c2c(O)c1-c1c(C)cc2c(C(C)C)c(O)c(O)c(C=O)c2c1O	1	x	13µM*	7	5.2µM*
C/C(=N\Nc1cccc(Cl)c1)c1ccc(-n2ccnc2)cc1	-6	-18	u	-1	12µM*
